# JMJD2A Tudor – inhibitors of human JMJD2A Tudor domain; O75164; AlphaScreen JMJD2A-Tudor / H3K4me3 peptide binding; Potency, µM (doses to about 114 µM), for the others: at the highest dose activity change, negative = inhibition, hits mostly inhibitors; actives 4.4% (n = 390,000); AID 504339; further: on the % scale 0 is the no-effect control and ±100 the full control effect; nearly all actives have a fitted effect of over 50% in size
# VDR inhibitor – vitamin D3 receptor (human) inhibition. P11473. VDR-SRC2-3 peptide fluorescence polarization, 2 h. Potency, µM, inactives show max response, negative = inhibition, usual class: inhibitors. actives 0.93% (n = 400,000). AID 504847; further: on the % scale 0 is the no-effect control and ±100 the full control effect
# Target sequence (P11473 whole entry, looked up): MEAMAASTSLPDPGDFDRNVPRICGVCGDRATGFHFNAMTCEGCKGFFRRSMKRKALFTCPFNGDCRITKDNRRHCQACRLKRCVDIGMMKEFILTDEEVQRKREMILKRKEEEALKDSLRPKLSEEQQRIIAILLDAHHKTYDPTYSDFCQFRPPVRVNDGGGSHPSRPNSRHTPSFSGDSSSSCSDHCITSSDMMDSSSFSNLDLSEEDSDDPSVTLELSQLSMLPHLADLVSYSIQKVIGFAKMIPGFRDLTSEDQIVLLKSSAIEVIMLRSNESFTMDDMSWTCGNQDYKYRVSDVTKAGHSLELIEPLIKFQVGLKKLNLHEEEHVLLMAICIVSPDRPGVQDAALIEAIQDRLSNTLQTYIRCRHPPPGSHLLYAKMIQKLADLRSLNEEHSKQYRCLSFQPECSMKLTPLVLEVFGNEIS
#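 Reagent solutions, kept cold and dark, are dispensed first; compounds are then pinned in at 23 nl, plates briefly spun, and incubated 2 h at ambient temperature. Inhibition of VDR–SRC2-3 peptide binding is read by fluorescence polarization.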
# L3MBTL1 inh – L3MBTL1 (human) inhibition; Potency, µM (doses to about 57.1 µM), for the others: top-dose activity, negative = inhibition, usual class: inhibitors; actives 0.66% (n = 230,000); Q9Y468; AID 485360; AlphaScreen L3MBTL1–H3K9me1 peptide binding; further: on the % scale 0 is the no-effect control and ±100 the full control effect; nearly all actives have a fitted effect of over 60% in size
#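 Read-out is AlphaScreen signal from streptavidin donor and nickel chelate acceptor beads (10 ug/mL final each) bridging L3MBTL1 (50 nM) and biotinylated K9-monomethylated H3(1-15) peptide (75 nM), after 30 min compound exposure at room temperature.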
# BAZ2B inh – BAZ2B (human) inhibition; AlphaScreen BAZ2B-H3K14Ac peptide displacement; Potency, µM (highest dose often 114 µM), for inactives: at the top dose activity change, negative = inhibition, hits mostly inhibitors; actives 4.4% (n = 360,000); AID 504333; further: on the % scale 0 is the no-effect control and ±100 the full control effect; nearly all actives have a fitted effect of over 60% in size
#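 Multi-concentration screen (max 110 uM) measuring displacement of acetylated histone H3 peptide from BAZ2B by AlphaScreen, using 50 nM protein, 50 nM peptide and 10 ug/mL streptavidin donor plus Ni-chelate acceptor beads.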
# HP1b chromo inh – blocks HP1-beta chromodomain binding to methylated histone tails; P83916; AlphaScreen HP1-beta / biotin-H3K9me3 peptide binding; actives 0.56% (n = 390,000); Potency, µM (doses to about 114 µM), inactives show top-dose activity change, negative = inhibition, usual class: inhibitors; AID 540317; further: nearly all actives have a fitted effect of over 70% in size
# Target sequence (P83916 whole entry, looked up): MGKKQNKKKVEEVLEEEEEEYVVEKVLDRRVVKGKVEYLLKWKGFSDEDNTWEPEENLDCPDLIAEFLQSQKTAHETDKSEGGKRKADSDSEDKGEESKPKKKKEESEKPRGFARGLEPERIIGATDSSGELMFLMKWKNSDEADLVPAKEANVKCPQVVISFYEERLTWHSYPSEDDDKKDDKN
#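 HP1-beta protein (50 nM final) preincubated 30 min at room temperature with biotinylated H3(1-18)K9me3 peptide (50 nM) in PBS pH 7.4, 0.01% Tween-20, then compound added for 30 min. AlphaScreen streptavidin donor/nickel chelate acceptor beads (10 ug/mL final), 30 min dark, luminescence read.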
# PLK1 PBD inh – PLK1 (human) polo-box domain binding inhibition. P53350. Plk1 PBD binding of FITC phosphopeptide, fluorescence polarization. AID 720504. Potency, µM, inactives show max response, negative = inhibition, hits mostly inhibitors. actives 2.8% (n = 360,000); further: series mostly up to about 57 µM; on the % scale 0 is the no-effect control and ±100 the full control effect; nearly all actives have a fitted effect of over 65% in size
# Active calls of the source: *; u = inconclusive; x = no result given; [ ] = dose if it differs, or a comment. Most compounds without a hit are left out; they make up all but 6.9% or so of the library. The call rests on the fitted dose curve; in most records, active means well fitted curve in the direction sought with a large enough effect; inconclusive means small, poorly fitted or top-dose-only effect, or another doubt; inactive means no such curve, though single readings can be large; an effect the other way counts as inactive or inconclusive. Potency means the concentration at half of the fitted maximal effect.
SMILES,JMJD2A Tudor,VDR inhibitor,L3MBTL1 inh,BAZ2B inh,HP1b chromo inh,PLK1 PBD inh
O=C(CCSc1ccccc1)Nc1ncccn1,-1.8%,-3.6%,5.3%,6.8%,12.1%,-9.0%
COc1cc([N+](=O)[O-])ccc1NC(=S)Nn1cnnc1,-32.6%,u,x,u,u,9.47µM*
CCc1nn(C)c(-c2n[nH]c(=S)n2N)c1Cl,35.5µM*,-8.7%,7.7%,u,15.0%,-3.5%
O=C(Cn1sc2ccccc2c1=O)Nc1ccccc1,x,x,x,x,x,1.19µM*
CN(Cc1ccccc1)C(=O)[C@@H]1CCCN1C(=O)[C@@H]1CCCN1C(=O)c1ccccc1,x,x,x,x,x,2.7%
C=CCOc1ccc(/C=N/NC(=O)C(C)Sc2ccccn2)cc1OC (stereo unspecified),-18.9%,10.2%,-3.0%,-1.2%,46.8%,-13.0%
CCOc1cc(CN2CCN(C(=O)c3cccc4ccccc34)CC2)ccc1OC,20µM*,-18.3%,-5.7%,50.1µM*,u,3.6%
CC(C)CCNC(=O)c1ccc2nc(Cc3ccccc3)oc2c1,3.2%,9.2%,x,2.8%,31.0%[57 µM],x
COc1ccccc1C(c1c(O)nc(SC)[nH]c1=O)c1c(O)nc(SC)[nH]c1=O,5.7%,-9.3%,x,x,52.8%,u
c1nc(N2CCC(N3CCCC3)CC2)c2cc(-c3ccc4c(c3)OCO4)ccc2n1,-13.5%,x,x,x,x,x
COCCCn1c(O)c(/C=C2\N=C(C#N)C(=Nc3ccc(C)cc3)O2)sc1=S,u,-0.9%,-28.1%,10µM*,u,9.8%
COc1cc(C#Cc2c(-c3cncn3C)n(C)c3ccc(-c4ccc(OC)nc4)cc23)cc(OC)c1,14.1µM*,14.6%,u,39.8µM*,-11.0%,-13.2%
C/C(=N\Nc1ccc([N+](=O)[O-])cc1[N+](=O)[O-])c1cc2c(ccc3ccccc32)oc1=O,x,x,15.1%,-20.7%,x,x
CCc1cc(C)cc(OCCNC(=O)c2ncn[nH]2)c1,u,7.5%,-26.6%,50.1µM*,30.2%,2.4%
CC1=C(C(=O)O)N2C(=O)C(NC(=O)c3nn(C)cc3Cl)C2SC1 (stereo unspecified),-16.4%[11.4 µM],-10.6%,3.6%,-10.5%,2.2%,26.7µM*
Cc1ccc(-c2ccc(=O)n(CC(=O)NC(C)c3ccccc3)n2)cc1 (stereo unspecified),-20.2%,6.1%,x,0.5%,24.5%,x
CCOC(=O)C1=C(C)Nc2ccc(C)cc2S1,-25.4%,u,-8.4%,50.1µM*,u,u
Cc1nc(Oc2ccccc2)c2ccccc2n1,15.0%,-10.8%,7.9%,-2.0%,53.1%,-1.7%
CC(=O)NS(=O)(=O)c1ccc(NS(=O)(=O)c2ccc3ccccc3c2)cc1,4.9%,8.7%,x,3.5%,71.7%,-11.2%
Cc1cc(Oc2c(C(F)(F)F)oc3c(CN4CCC(C)CC4)c(O)ccc3c2=O)cc(C)c1Cl,-10.0%,-3.3%,x,0.1%,23.9%,x
CCS(=O)(=O)Nc1ccc(C2=NN(C(=O)c3ccccc3)C(c3cccs3)C2)cc1 (stereo unspecified),-21.6%,-18.1%,x,79.4µM*,33.9%,-12.6%
COC(=O)C1=C(O)/C(=C\c2ccc(CNC(=O)C(=O)Nc3ccc(C)cc3)o2)N=C1C,u,16.5%,7.94µM*,31.6µM*,24.5%,-27.8%
Cc1cc(N2C(=O)C(O)=C(C(=O)c3cc4ccccc4o3)C2c2cccc(Br)c2)no1 (stereo unspecified),u,u,x,u,-14.2%[57 µM],26.7µM*
COc1ccc(-c2n[nH]c(=S)n2N)c(OC)c1,7.08µM*,0.1%,5.7%,x,u,8.44µM*
N=C1S/C(=C\c2ccco2)C(=O)N1c1ccc2c(c1)OCO2,u,-13.4%,u,56.2µM*,-38.8%,-26.4%
SMILES,JMJD2A Tudor,VDR inhibitor,L3MBTL1 inh,BAZ2B inh,HP1b chromo inh,PLK1 PBD inh
CC1Cc2ccccc2N1Cc1ccc([N+](=O)[O-])cc1 (stereo unspecified),44.7µM*,-5.8%,x,35.5µM*,31.6µM*,-5.1%
CCN(CC)c1ccc(CN(C(=O)c2ccco2)C2CCS(=O)(=O)C2)cc1 (stereo unspecified),-35.3%,-5.7%,-16.4%,-36.0%,3.5%,-7.0%
O=C(Nc1cc(=O)[nH]c2ncnn12)c1ccccc1,-19.5%,30.2%,1.2%,-30.2%,25.1%,-5.9%
COC(=O)c1ccc(NC(=O)c2c(Br)cnn2C)cc1,-9.3%,u,x,-14.9%,-4.5%,23.8µM*
COc1ccc(-n2c(-c3ccc(Br)cc3)n[nH]c2=S)cc1,31.6µM*,-18.3%,1.0%[2.29 µM],-36.6%,44.0%,-9.2%
COc1ccc(C(=O)/C=C(\C)Nc2ccc3c(c2)OCO3)cc1,28.2µM*,3.8%,-6.6%,50.1µM*,u,-10.2%
Cn1nc(-c2ccc(Cl)cc2)cc1NC(=O)CCCC(=O)O,4.5%,-12.6%,6.8%,4.0%,54.6%,1.3%
CC(=O)N1CCN(CC(O)COc2ccc(OCc3ccccc3)cc2)CC1 (stereo unspecified),-13.6%,3.7%,u,-8.6%,4.3%,1.9%
Cc1cc(Br)cc(C=Nc2ccc(N3CCOCC3)cc2)c1O,-11.5%,-14.1%,x,x,32.1%,-0.3%
CC(C)(C)S(=O)(=O)/C(C#N)=C/c1sccc1C1OCCO1,70.8µM*,u,-7.0%,-12.8%,-10.6%,21.2µM*
COc1ccccc1-c1nc(CNC(=O)NC2CCCCC2)c(C)o1,-1.0%,13.5%,x,-14.7%,32.0%,x
c1ccc(-c2nc3ccccc3[nH]2)cc1,-8.3%,-5.7%,x,3.3%,34.6%,-13.4%
CCN(C[C@H]1N[C@@](C)(C(=O)OC)[C@H]2C(=O)N(Cc3ccccc3)C(=O)[C@@H]12)C(=O)Nc1ccc(F)cc1,-20.5%,15.1%,6.1%,x,15.5%,-9.9%
CCOC(=O)CSc1nc2c(sc3cccc(F)c32)c(=O)n1Cc1ccc(OC)cc1,-18.7%,9.5%,x,2.1%,25.2%,x
CCn1cc(C(=O)N2CCN(c3ccccc3)CC2)c(=O)c2cc(S(=O)(=O)N3CCC(C)CC3)ccc21,u,-6.8%,x,x,-16.4%,x
COc1ccc(-c2cc(C(C)=O)c(C)n2CCC(=O)NCc2ccc(F)cc2)cc1,-17.0%,6.5%,x,79.4µM*,33.5%,x
NS(=O)(=O)c1ccccc1,-15.1%,-2.6%,x,-24.2%,6.9%,-17.8%
Cc1ccc(-n2nc3c(=O)n(CCCC(=O)N4CCC(C(N)=O)CC4)nc(C)c3c2C)cc1,-10.7%,20.0%,x,-4.6%,23.1%,6.5%
Cc1ccc(C2=C(O)C(=O)C(c3ccc(C)cc3)=C(O)C2=O)cc1,25.1µM*,-7.8%,x,x,-22.7%,-2.8%
